# Shown are actives, neighbours in structure and some others; about 2.4% of the full set was active somewhere.
# D2 PAM-1: positively modulates the human D2 dopamine receptor allosterically; P14416; HEK293 T-REx D2, calcium flux, EC20 dopamine potentiation; potentiation, % at 10 µM; actives 0.34% (n = 340,000);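 active = potentiation over 3 SD above the plate norm, cut at about 30% in these data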; note: 0% is about no effect
# Target sequence (P14416 whole entry, looked up): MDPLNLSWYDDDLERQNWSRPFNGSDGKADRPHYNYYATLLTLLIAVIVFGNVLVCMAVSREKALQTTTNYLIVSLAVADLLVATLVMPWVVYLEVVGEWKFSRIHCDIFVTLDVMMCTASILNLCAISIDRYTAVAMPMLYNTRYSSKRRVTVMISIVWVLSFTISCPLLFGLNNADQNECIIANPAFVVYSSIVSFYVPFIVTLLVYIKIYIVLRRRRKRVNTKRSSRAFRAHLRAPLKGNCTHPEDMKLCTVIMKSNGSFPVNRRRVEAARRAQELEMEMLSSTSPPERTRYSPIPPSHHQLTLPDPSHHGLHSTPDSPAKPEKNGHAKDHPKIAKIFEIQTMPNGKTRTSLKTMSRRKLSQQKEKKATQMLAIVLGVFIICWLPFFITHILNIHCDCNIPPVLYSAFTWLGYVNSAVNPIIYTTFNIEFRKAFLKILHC
#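 Tetracycline-induced HEK293 T-REx cells force-coupled to calcium signalling expressed D2; compounds were pin-added after a 10 s baseline, read kinetically 180 s, then an EC20 dopamine challenge followed with a further 180 s calcium read.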
# D2 PAM-2: positive allosteric modulators of human D2 dopamine receptor | DiscoveRx D2 beta-arrestin cells, luminescence, 90 min; 100% = 57 uM dopamine signal | potentiation, % (no concentration beside the values) | actives 0.23% (n = 360,000) | AID 624464; in the data active = potentiation above about 50%
#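 PathHunter D2 cells, attached overnight at 37 deg C, received compound in DMSO plus dopamine at EC20 (50 nM final) for 90 min at 37 deg C. Beta-arrestin recruitment was read as luminescence after 1 h with detection reagent at ambient temperature.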
# D2 antag: D2 dopamine receptor (human) antagonism; P14416; HEK293 TREx D2 cells, calcium flux, dopamine EC80; inhibition, % at 10 µM; actives 2% (n = 340,000); in the data active = inhibition above about 30%; inactive = below that, where a call was filed; note: 0% is about no effect
#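 Inhibition of EC80 dopamine-driven calcium flux, recorded kinetically, defines activity here; cells are a tetracycline-induced HEK293 T-REx line expressing force-coupled D2.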
# D2 ag-1: D2 dopamine receptor (human) agonism; actives 0.53% (n = 340,000); HEK293 T-REx D2 cells, calcium flux agonist mode; activation, % at 2 µM;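 active = activation over 3 SD above normal in the single-dose calcium agonist read, cut at about 30% in these data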; note: 0% is about no effect
#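 Tetracycline-induced HEK293 T-REx cells with force-coupled D2 receptor, plated overnight at 30 C, loaded with no-wash calcium dye. After a 10 s baseline, compound was pin-added and calcium flux read kinetically for 180 s; calcium rises flagged agonists.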
# D2 ag-2: human D2 receptor agonism in beta-arrestin assay; actives 0.084% (n = 360,000); activation, % (concentration not given with the values); P14416; DiscoveRx PathHunter D2 beta-arrestin, luminescence, 90 min; 100% = 57 uM dopamine signal; AID 624465; in the data active = activation above about 40%
#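 DiscoveRx PathHunter D2 beta-arrestin cells (2,100/well) attached overnight, then compound-stimulated 90 min at 37 C in HBSS/10 mM HEPES/0.1% Tween-20 buffer; beta-galactosidase complementation read by luminescence after 1 h at ambient temperature. Dopamine 57 uM final (EC100) as control.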
# The depositor's hits bear a star; ? = inconclusive; / = no result shown.
SMILES,D2 PAM-1,D2 PAM-2,D2 antag,D2 ag-1,D2 ag-2
Cc1cc(Br)ccc1NC(=O)c1cc2c(=O)n(C)c3cc(Cl)ccc3c2s1,0.9,/,/,1.6,/
CCCN(CCC)C(=O)Cc1ccc(F)cc1,0.3,-1.9,18.4,-0.4,-3.5
CCC(C)c1ccccc1N1CC(C(=O)N2CCN(c3ccccc3)CC2)CC1=O (configuration not stated),/,10.4,/,/,-1.2
COc1ccc(N(CCC(=O)O)S(=O)(=O)c2ccc(C)c(C)c2)cc1,-6.4,-3.1,4.9,-0.1,-0.4
COc1ccc(CCNC(=O)COc2ccc(S(=O)(=O)NC3CCCCC3)cc2Cl)cc1,33.7*,-2.4,-6.1,1.0,3.3
Cc1cccc2sc(NC(=O)C3CCN(S(=O)(=O)c4cc([N+](=O)[O-])ccc4Cl)CC3)nc12,-0.5,64.2*,/,/,?
Cc1ccc(S(=O)(=O)CCC(=O)OCC(=O)N2c3ccccc3NC(=O)C2(C)C)cc1,6.4,-15.3,89.9*,0.0,-3.4
O=C(NCc1ccccc1)c1ccc2nnsc2c1,0.1,-3.0,33.6*,0.2,-3.9
COc1ccc(-c2cc3c(=O)n(CC(=O)NCCCN4CCC(Cc5ccccc5)CC4)ncn3n2)cc1,-26.3,-56.4,89.1*,0.5,-5.4
NC(=O)c1ccc(N=Cc2c(O)ccc3ccccc23)cc1,/,-0.3,/,/,-1.7
C=CCc1ccc(OCCCCN2CCC(C)CC2)c(OC)c1,-23.9,-6.8,-11.6,-0.4,-0.8
O=C(Nc1nccs1)C1CC(=O)N(Cc2ccco2)C1 (configuration not stated),46.3*,9.4,-16.7,0.7,-4.1
O=C(Cn1nc(C(F)(F)F)c2c1CCCC2)Nc1ccc2c(c1)OCO2,31.8*,-12.4,-6.3,0.5,-3.6
COc1ccc(C(c2nnnn2C2CCCC2)N2CCC(C)CC2)cc1 (configuration not stated),30.2*,-19.4,-4.0,-0.8,-6.0
CCc1ccc(NC(=O)N(Cc2ccc(C)cc2)Cc2cccn2-c2nnc(N3CCCC3=O)s2)cc1,-11.3,/,/,0.0,/
CCOC(=O)N1CCC(NC(=O)C2CCN(S(=O)(=O)c3cccc4cccnc34)CC2)CC1,-13.1,-5.0,51.2*,-1.2,-0.6
Cc1oc2c(CN3CCCC3)c(O)ccc2c(=O)c1-c1ccccc1,9.9,-8.3,2.4,0.0,-3.2
CCC1=C(OC(=O)N(CC)CC)N2C(=O)OC(=NCC(=O)OC)[C@]2(Cc2ccccc2)[C@H]2C1=CC[C@H]1C(=O)N(C)C(=O)[C@H]12,7.8,-4.8,-9.5,-0.2,-2.7
CN(C)CCCN1c2ccccc2Sc2ccccc21,/,-35.1,/,/,-9.6
O=C1CC(c2ccco2)CC(O)=C1C=NCCN1CCNCC1 (configuration not stated),-5.2,-0.6,-5.6,1.1,-1.3
COCCNc1nc(-c2cc3ccccc3o2)cs1,-13.6,-9.8,37.9*,-0.5,-1.7
O=C(CCN1CCCCC1)Nc1cccc(Cl)c1,-15.2,-25.0,56.8*,-0.3,-1.7
O=C(CCn1c(=O)oc2ccccc21)Nc1ccccc1,-2.2,-11.9,0.7,0.7,4.8
Cc1ccccc1CN(C)CC(=O)Nc1ccccc1Oc1ccccc1,14.9,-8.1,42.8*,2.8,-8.7
CN(CCOc1ccccc1)CC(O)COc1ccccc1 (configuration not stated),-28.6,-15.8,51.0*,1.8,-4.2
SMILES,D2 PAM-1,D2 PAM-2,D2 antag,D2 ag-1,D2 ag-2
CCc1nnc(NC(=O)CSc2nnc(Cc3ccccc3)o2)s1,-1.3,0.5,6.1,-0.3,1.0
COc1cc(OC)cc(C(=O)NC2CC(C)(C)NC(C)(C)C2)c1,18.3,-14.0,82.5*,-1.6,-1.2
CC(C)(C)NC(=O)NC(=O)COC(=O)CCCc1c[nH]c2ccccc12,16.8,-0.3,70.0*,-0.3,-1.1
CCC1(NC(C)=O)CC2CC1CC2NC(C)=O (configuration not stated),-19.4,-1.4,38.5*,0.1,-3.7
NC(=O)C1CCN(C(=O)CN2CCc3ccccc32)CC1,-14.0,0.7,45.3*,-0.7,1.5
CCc1cccc(C)c1NC(=O)c1ccc(CN2CCc3ccccc3C2)cc1,-27.0,-35.0,55.1*,-1.0,-1.9
O=c1ccc(/C=C/c2ccccc2)nn1Cc1ccc(Cl)cc1Cl,2.5,-11.1,-7.1,1.3,-10.0
CCC(C)Oc1cccc(C(=O)Nc2ccccc2N2CCOCC2)c1 (configuration not stated),2.7,-0.9,-1.9,0.3,0.5
Cc1ccc2c(CNCCc3ccco3)c(C(=O)O)n(Cc3ccc(F)cc3)c2c1,2.9,/,/,0.3,/
COc1ccc(C(CNC(=O)c2oc3c(Cl)cccc3c2C)N2CCCC2)cc1 (configuration not stated),-21.3,-44.5,39.1*,0.3,-3.9
Cc1nn(CC(=O)NCCCN2CCN(C)CC2)c(=O)c2cc(-c3ccccc3)nn12,30.1*,-16.0,3.5,0.0,2.2
Cc1cc(NC(=O)CSc2nc(C3CCCCC3)nc3ccccc23)no1,-1.1,-7.9,-23.7,0.5,-1.2
Cn1c(=O)c(/C=C/c2ccc(F)cc2)nc2ccccc21,4.6,-9.5,7.6,0.3,-1.8
CC1CCCN(CCCOc2ccc(Br)cc2Cl)C1 (configuration not stated),-21.7,-11.3,36.5*,-0.4,-5.7
COc1ccc(C(=O)NCc2cn3ccsc3n2)cc1OC,33.1*,-1.9,-5.4,1.2,-3.0
O=C(Nc1ccccc1C(=O)OCc1cc(=O)n2nc(C3CC3)sc2n1)c1cccc(Cl)c1,-0.2,/,/,1.7,/
Cc1cc(C)n(-c2nc3ccccc3n3nnnc23)n1,32.8*,-1.6,3.7,-0.6,-0.4
Cc1nc(N2CCN(Cc3ccc4c(c3)OCO4)CC2)c2cc(-c3ccccc3)sc2n1,-10.5,-9.3,4.4,1.2,5.3
CCOc1ccc(C(=O)CCC(=O)NNC(=O)CCN2CCN(c3ccccc3)CC2)cc1,/,-13.1,/,/,9.6
CCOCCCNS(=O)(=O)c1ccc2c(c1)OCCO2,-1.0,-2.7,-0.8,0.5,-0.5
Cc1ccc(C(=O)OCCN(C)Cc2ccccc2)cc1,-18.7,-19.1,2.1,1.8,-3.9
O=C(Cn1cccc1C(=O)c1ccccc1)NCCCN1CCOCC1,-5.9,-20.9,4.2,0.6,-0.7
c1cc2c3c(cccc3c1)NC(c1ccc3c(c1)OCO3)N2,-9.3,3.5,-16.0,2.4,44.4*
O=C1c2ccccc2C(=O)N1CCCc1nc(-c2ccccn2)no1,13.5,-3.4,35.9*,0.2,-2.6
Cc1ccc(C(=O)O/N=C/c2c(N3CCOCC3)n(C)c3ccccc23)cc1,-7.9,85.2*,-7.5,0.4,?
